We go through five compounds from PubChem BioAssay.

The structures appear in SMILES notation. Inconclusive results are not listed. Calls of active or inactive are those of the source.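 How the source made its calls, unless noted: active means normalized viability below 100% at a tested concentration; inactive means the rest.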

Usually AC50 stands for the midpoint of the concentration-response curve, whichever way the signal moves. For orientation: viability means a read-out of living cells in per cent, often relative to untreated cells.

Assay [1] in a line: growth inhibition of DIPG glioma cells, dose response, cell-based, JHH-DIPG-1, MIPE4.0, CellTiter-Glo, qHTS (AID 1347062; cut-off not given, nearly all actives have AC50 up to about 27 µM;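 on AC50: cells exposed to compound for two days before readout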). The settings on record: JHH-DIPG-1 viability, CellTiter-Glo ATP luminescence. A general note: Cellular ATP, detected with luciferase, serves as a proxy for viable cell number.
Assay [2] in a line: growth inhibition of DIPG glioma cells, dose response, cell-based, SU-DIPG-IV, MIPE4.0, CellTiter-Glo, qHTS (AID 1347063; cut-off not given, nearly all actives have AC50 up to about 30 µM;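 further: compound exposure lasted 48 hours before the viability readout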). To be noted: SU-DIPG-IV viability, CellTiter-Glo ATP luminescence.
Assay [3] can be described thus: viability loss in pontine glioma line – cell-based, SU-DIPG-XXV, MIPE5.0, CellTiter-Glo, qHTS, dose response (AID 1347065; cut-off not given, nearly all actives have AC50 up to about 26 µM;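 further: cells exposed to compound for 48 hours before ATP readout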). The settings on record: CellTiter-Glo ATP luminescence.
A short description of assay [4]: SU-DIPG-VI glioma cell viability, MIPE4.0 library, CellTiter-Glo luminescence, qHTS (AID 1347066; cut-off not given, nearly all actives have AC50 up to about 30 µM;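 further: cells exposed to compound for 48 hours before readout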). The settings on record: CellTiter-Glo ATP luminescence.
Assay [5] is described as follows: JHH-DIPG-1 glioma cell viability, MIPE5.0 library, CellTiter-Glo luminescence, qHTS (AID 1347067; cut-off not given, nearly all actives have AC50 up to about 26 µM;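 further: cells exposed to compound for 48 hours before readout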). To be noted: JHH-DIPG-1 glioma viability, CellTiter-Glo ATP luminescence.
The nature of assay [6]: sensitizers of A549 cells to miR-34 induction, primary screen, imaging, A549 dox-inducible miR-34, nuclei and caspase counts (AID 1347080;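 active means compounds whose cell count with miR-34 switched on is under 0.7 times the count with it off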). To be noted: A549 miR-34 inducible, Hoechst nuclei count, 48 h.
A short description of assay [7]: survival rescue of mitochondrial mutant cells in low glucose, primary screen, MELAS cybrids, Rieske KO mouse fibroblasts, CellTiter-Glo (AID 1508586;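 active means mean z-score across replicates of 1.96 or higher in either the MELAS or the Rieske mutant cell line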;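 further: z relative to plate mean and SD of compound and empty wells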).
A short description of assay [8]: growth inhibition of DIPG glioma cells, dose response, cell-based, SU-DIPG-XIII, MIPE4.0, CellTiter-Glo, qHTS (AID 1347061; cut-off not given, nearly all actives have AC50 up to about 37 µM;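 further: cells exposed to compound for 48 hours before readout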). The settings on record: SU-DIPG-XIII viability, CellTiter-Glo ATP luminescence.
A short description of assay [9]: growth inhibition of DIPG glioma cells, dose response, cell-based, SU-DIPG-XIII, MIPE5.0, CellTiter-Glo, qHTS (AID 1347064; cut-off not given, nearly all actives have AC50 up to about 23 µM). To be noted: SU-DIPG-XIII viability, CellTiter-Glo ATP luminescence.
The nature of assay [10]: SU-DIPG-XXV glioma cell viability, MIPE5.0 library, qHTS (AID 1347068; cut-off not given, nearly all actives have IC50 up to about 30 µM).
The nature of assay [11]: modifiers of HSF1 nuclear foci, imaging, Selleck Cancer Library (AID 1347162; in the data active means plate-normalised HSF1 focus index below about 0.46). The settings on record: human cells, at 10 µM; SSMD: measured here: HSF1 foci SSMD mean; cell count: measured here: cell number; plate-normalised HSF1 focus index: stronger effect = lower value.
Assay [12] in a line: ovarian cancer cell viability with rucaparib, profiling panel, oncology-focused library, rucaparib conditional (AID 1508598). The settings on record: patient-derived ovarian cancer cells, CellTiter-Glo viability, 144 h, stronger effect = lower value.
The mark [13] stands for this setting: stronger effect = lower value, cell number ratio, induced over uninduced.
[14] abbreviates: measured here: relative caspase fold change +Dox/-Dox.
The mark [15] stands for this setting: measured here: total cells with miR-34 induction, stronger effect = lower value.
[16] abbreviates: measured here: total cells without miR-34 induction.
[17] abbreviates: MELAS cybrid survival, CellTiter-Glo 48 h, stronger effect = higher value.
The mark [18] stands for this setting: Rieske KO mouse fibroblast survival, CellTiter-Glo 72 h.

On to `COc1ccc(Cn2ccc3ccc(C(=O)NO)cc32)cc1`, for which the compound was classed as inactive in assay [1], in assay [2], in [3], in assay [4] and in assay [5]. In addition, the fold change in [6] (setting [13]) is 0.793 (inactive); in assay [6] (setting [14]), 0.954. Also, the values for the cell count in assay [6] (setting [15]) and in assay [6] (setting [16]) were 5300 and 6690, respectively. In addition, the figures for the z-score in assay [7] (setting [17]) and in assay [7] (setting [18]) were -0.343 (inactive) and 0.636, respectively.

Consider `CC(C)(N)c1ccc(-c2nc3ccccc3nc2-c2ccccc2)cc1`, for which the AC50 in assay [1] is 23.5 µM (active); in assay [2], 26.4 µM (active); in [3] it was 23.5 µM (active).

Consider `COC(=O)C1=CO[C@@H](O)[C@@H]2C(CO)=CC[C@H]12`, for which the compound was called inactive in assay [8]. Moreover, the fold change in assay [6] (setting [13]) is 1 (inactive); in assay [6] (setting [14]), 0.878. Moreover, the cell count in [6] (setting [15]) and in assay [6] (setting [16]) was 10100 in each case.

As for `Oc1ccc(C2=Cc3ccc(O)cc3OC2)cc1`, the values for the AC50 in assay [1] and in assay [2] were 8.33 µM (active) and 3.32 µM (active), respectively. The compound was classed as inactive in [3].

On to `CCCS(=O)(=O)Nc1ccc(F)c(C(=O)c2c[nH]c3ncc(-c4ccc(Cl)cc4)cc23)c1F`, for which the compound was classed as inactive in [1], in [9], in assay [4] and in assay [10]. Moreover, the AC50 in [2] was 14.8 µM (active). The fold change in [6] (setting [13]) is 0.763 (inactive); in assay [6] (setting [14]) it was 1. The cell count was 5420 in assay [6] (setting [15]), 7100 in assay [6] (setting [16]) and 6960 in [11]. Moreover, in assay [11], the SSMD worked out at 2.8. Besides, the plate-normalised HSF1 focus index in assay [11] was 1.15 (inactive). Moreover, the z-score in assay [7] (setting [17]) was -0.461 (inactive); in assay [7] (setting [18]), -0.424. Moreover, the viability in assay [12] (at 0.000305 µM, OCI-C5x cells, with rucaparib 10 µM, 100% = cells with rucaparib alone) was 120% (inactive); in assay [12] (at 0.000305 µM, OCI-C5x cells, without rucaparib), 96.8% (active); in assay [12] (at 0.000305 µM, OCI-P5x cells, with rucaparib 20 µM, 100% = cells with rucaparib alone) it was 95.6% (active); in assay [12] (at 0.000305 µM, OCI-P5x cells, without rucaparib), 93% (active); in [12] (at 0.00122 µM, OCI-C5x cells, with rucaparib 10 µM, 100% = cells with rucaparib alone), 112% (inactive); in assay [12] (at 0.00122 µM, OCI-C5x cells, without rucaparib), 111% (inactive). Further, the viability is 99.5% (active) in assay [12] (at 0.00122 µM, OCI-P5x cells, with rucaparib 20 µM, 100% = cells with rucaparib alone); 96.2% (active) in [12] (at 0.00122 µM, OCI-P5x cells, without rucaparib); 123% (inactive) in assay [12] (at 0.00488 µM, OCI-C5x cells, with rucaparib 10 µM, 100% = cells with rucaparib alone); 106% (inactive) in assay [12] (at 0.00488 µM, OCI-C5x cells, without rucaparib); 103% (inactive) in assay [12] (at 0.00488 µM, OCI-P5x cells, with rucaparib 20 µM, 100% = cells with rucaparib alone); 99% (active) in assay [12] (at 0.00488 µM, OCI-P5x cells, without rucaparib). The viability was 107% (inactive) in assay [12] (at 0.0195 µM, OCI-C5x cells, with rucaparib 10 µM, 100% = cells with rucaparib alone); 107% (inactive) in [12] (at 0.0195 µM, OCI-C5x cells, without rucaparib); 107% (inactive) in assay [12] (at 0.0195 µM, OCI-P5x cells, with rucaparib 20 µM, 100% = cells with rucaparib alone); 102% (inactive) in assay [12] (at 0.0195 µM, OCI-P5x cells, without rucaparib); 105% (inactive) in assay [12] (at 0.0781 µM, OCI-C5x cells, with rucaparib 10 µM, 100% = cells with rucaparib alone); 107% (inactive) in [12] (at 0.0781 µM, OCI-C5x cells, without rucaparib). Further, the viability in assay [12] (at 0.0781 µM, OCI-P5x cells, with rucaparib 20 µM, 100% = cells with rucaparib alone) was 103% (inactive); in assay [12] (at 0.0781 µM, OCI-P5x cells, without rucaparib) it was 104% (inactive); in assay [12] (at 0.313 µM, OCI-C5x cells, with rucaparib 10 µM, 100% = cells with rucaparib alone), 106% (inactive); in assay [12] (at 0.313 µM, OCI-C5x cells, without rucaparib) it was 107% (inactive); in [12] (at 0.313 µM, OCI-P5x cells, with rucaparib 20 µM, 100% = cells with rucaparib alone), 93.7% (active); in [12] (at 0.313 µM, OCI-P5x cells, without rucaparib), 105% (inactive). Also, the viability in assay [12] (at 1.25 µM, OCI-C5x cells, with rucaparib 10 µM, 100% = cells with rucaparib alone) is 49.6% (active); in [12] (at 1.25 µM, OCI-C5x cells, without rucaparib), 35% (active); in [12] (at 1.25 µM, OCI-P5x cells, with rucaparib 20 µM, 100% = cells with rucaparib alone), 45.5% (active); in assay [12] (at 1.25 µM, OCI-P5x cells, without rucaparib), 10.7% (active); in assay [12] (at 5 µM, OCI-C5x cells, with rucaparib 10 µM, 100% = cells with rucaparib alone), 97.9% (active); in [12] (at 5 µM, OCI-C5x cells, without rucaparib), 105% (inactive). Also, the viability is 49.3% (active) in [12] (at 5 µM, OCI-P5x cells, with rucaparib 20 µM, 100% = cells with rucaparib alone) and 16.3% (active) in assay [12] (at 5 µM, OCI-P5x cells, without rucaparib).
